# Source: PubChem (National Center for Advancing Translational Sciences (NCATS))
# Casp7 inh = allosteric or competitive inhibitors of human caspase-7; recombinant caspase-7, Ac-DEVD-AFC fluorescence rate; hit rate 0.02% among 75,000; P55210; Potency, µM (series often up to 57.5 µM), usual class: inhibitors; active = well fitted inhibition curve with a large enough effect in the main read-out, with a control signal flat, not every such curve was filed as active; inconclusive = small, poorly fitted or top-dose-only effect, or a change in a side signal
# PK Bst = modulators of Bacillus stearothermophilus pyruvate kinase. Potency, µM. purified pyruvate kinase, luminescence ATP production; ribose 5-phosphate activator present at AC10. AID 361. hit rate 1.2% among 51,000; in the data active = potency below about 11 µM; inconclusive = mostly about 12 µM to 25 µM;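 the screen sought inhibitors and activators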
# Caspase-1 inhib = caspase-1 (human) inhibition, allosteric or competitive; Potency, µM (top dose mostly 57.5 µM), most hits filed as inhibitors; Caspase-1 enzyme, Ac-WEHD-AFC fluorogenic rate; hit rate 0.03% among 75,000
# Tau fil binding = tau filament binding; P10636; recombinant tau filaments, thioflavin S fluorescence, 15 h; filaments grown with octadecylsulfate alongside compound; Potency, µM (titrated, usually from 57.1 µM); hit rate 2% among 71,000; AID 596;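 also: actives lower thioflavin S fluorescence by blocking filaments or displacing dye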
#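 ThS-based fibril read: tau 1 uM final, inducer ODS 30 uM final, 37 C for 15 h, ex 450/em 510 nm.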
# Luciferase inh = blocks Photinus pyralis firefly luciferase activity; P08659; purified firefly luciferase, luminescence, 8 min; Potency, µM (doses to about 57.1 µM), usual class: inhibitors; hit rate 2.2% among 72,000; also: nearly all actives have a fitted effect of over 40% in size
# Target sequence (P08659 whole entry, looked up): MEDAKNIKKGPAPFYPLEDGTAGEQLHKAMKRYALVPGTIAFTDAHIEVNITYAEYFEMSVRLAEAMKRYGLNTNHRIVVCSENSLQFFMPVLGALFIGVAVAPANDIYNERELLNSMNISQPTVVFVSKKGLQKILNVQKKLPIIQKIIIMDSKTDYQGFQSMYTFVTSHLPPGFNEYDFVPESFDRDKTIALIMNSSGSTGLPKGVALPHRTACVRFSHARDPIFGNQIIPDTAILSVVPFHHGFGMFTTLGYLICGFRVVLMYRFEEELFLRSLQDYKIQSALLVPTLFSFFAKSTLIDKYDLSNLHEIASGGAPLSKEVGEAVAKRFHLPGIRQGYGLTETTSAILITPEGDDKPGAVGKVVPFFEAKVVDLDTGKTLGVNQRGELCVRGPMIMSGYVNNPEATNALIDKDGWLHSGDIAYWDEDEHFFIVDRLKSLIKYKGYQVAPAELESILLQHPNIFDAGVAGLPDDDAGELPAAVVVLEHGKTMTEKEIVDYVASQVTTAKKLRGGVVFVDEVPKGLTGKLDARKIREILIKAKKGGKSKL
#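 Substrate buffer containing 10 uM ATP (pH 7.2 imidazole, Mg2+, KCl, detergent, BSA) is dispensed, compound pinned in, then luciferase/luciferin detector mix added. After 8 min at ambient temperature, light output is measured.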
# Numbers stand for hits; 0 = inactive; ? = inconclusive; - = no result given; [ ] = dose if it differs, or a comment. An excerpt weighted towards active compounds, which were near 4% of everything screened. Unless noted, calls follow the shape of the dose curve; as a rule, active = well fitted curve in the direction sought with a large enough effect; inconclusive = small, poorly fitted or top-dose-only effect, or another doubt; inactive = no such curve, though single readings can be large; an effect the other way counts as inactive or inconclusive.
SMILES,Casp7 inh,PK Bst,Caspase-1 inhib,Tau fil binding,Luciferase inh
COc1cc(-n2c3nc4ccccc4nc3c3c(=O)n(Cc4ccco4)cnc32)cc(OC)c1OC,-,0,-,-,0
COCCNC(=O)[C@@]1(Cc2ccccc2)C=C[C@@H](C)N1C(=O)OC,0,-,0,0,-
CC(C)c1cc(C(F)(F)F)n2nc(C(=O)Nc3ccc4c(c3)OCO4)cc2n1,0,-,0,0,20µM
COCCn1c(C)cc(C(=O)CSc2nnc(C)s2)c1C,0,?,0,0,10µM
Nc1nc2c(ncn2C2OC(CO)CC2O)c(=O)[nH]1 (centres undefined),0,-,0,-,-
Cc1occc1-c1nc(-c2ccncc2)no1,0,-,0,0,0
CCOc1cc2c(cc1OCC)C(c1cc(OC)c(O)c(OC)c1)NCC2 (centres undefined),0,0,?,0,0
Nc1nncn1C(=O)c1c(Cl)cccc1Cl,0,?,0,0,0
O=C(O)CCCCn1cnc2c(=S)nc[nH]c21,0[11.5 µM],-,0[11.5 µM],0[11.4 µM],0[11.4 µM]
COc1ccc(CNc2ncnc3ccc(-c4ccccc4CN(C)C)cc23)c(OC)c1,0,-,0,0,0[2.29 µM]
O=C(Nc1ccccc1O)c1ccc(Cl)cc1,0,-,0,0,15.8µM
Cn1c(CNc2ccc(Cl)cc2)nc2ccccc21,0,0,0,0,12.6µM
COc1ccc(-n2nc3cc(C)c(N)c(Br)c3n2)cc1,0,3.42,?,20µM,3.98µM
CC(C)[C@@H]1O[C@H](/C=C\c2ccccc2)OCC1(C)C,0[11.5 µM],-,0[11.5 µM],0[11.4 µM],0[11.4 µM]
O=C(CN1CCN(c2ccccn2)CC1)Nc1ccc2ccccc2c1,0,0,0,0,39.8µM
CCN(CC)c1ccc(NC(=O)C2CC3CCC2C3)cc1 (centres undefined),0,-,0,25.1µM,0
N#Cc1ccc2c(c1)N(CCCN1CCC(O)CC1)c1ccccc1S2,0,-,0,-,-
CCOC(=O)N1CCN(c2c(F)cc3[nH]c(=S)[nH]c3c2Br)CC1,0,0,0,15.8µM,0
c1ccc(CCc2ccccc2-c2nc(-c3ccccn3)no2)cc1,0,-,0,0,0
CCOc1cc(N2CCOCC2)c(OCC)cc1NC(=O)c1cc(-c2ccco2)nc2ccccc12,0,0,0,10µM,0
COC(=O)c1ccc(NC(=O)Nc2ccc(F)cc2)cc1,0,0,0,0,20µM
CCOc1ccc(-c2nnc(N)s2)cc1,0,-,0,0,15.8µM
O=c1cc(-c2ccccc2)nc2nc(CCc3ccccc3)[nH]n12,0,0,0,0,0
c1ccc(CSc2nnc3c(n2)OC(c2ccco2)Nc2ccccc2-3)cc1 (centres undefined),0,-,0,3.98µM,0
COc1ccc(-c2nc3cnc(N(C)C)nc3n(C[C@H]3CCCO3)c2=O)cc1,?,-,-,0,0[11.4 µM]
SMILES,Casp7 inh,PK Bst,Caspase-1 inhib,Tau fil binding,Luciferase inh
CCCNC(=O)c1cc(-c2ccc(OC)cc2)on1,0,0,0,0,7.94µM
COc1ccccc1Nc1nnc(SCC(=O)N2CCCC2)s1,0,0,0,0,0
O=C(CSc1nnc(CNC(=O)c2ccccc2F)o1)c1ccc(Cl)cc1,0,-,0,31.6µM,0
NC(=O)c1cnn2c(C(F)(F)F)cc(-c3ccccc3)nc12,0,11.3,0,0,0
CCOc1cc(-c2nc(-c3ccccc3OC)no2)cc(OCC)c1OCC,0,0,0,0,0
CC(C)OC(=O)C[C@H](NC(=O)OC(C)(C)C)c1ccccc1,0[11.5 µM],-,0[11.5 µM],-,0[11.4 µM]
COc1cc2c(cc1OC)CN(C(=O)C(C)(C)C)CC2,0,-,0,0,0
O=C1c2ccccc2C(=O)c2c1ccc(O)c2O,0,-,0,-,-
COc1ccc(N(CC(O)Cn2nnc3ccccc32)S(=O)(=O)c2ccc(C)cc2)cc1 (centres undefined),0,5.7,0,0,0
Cc1nc2nc(-c3ccccc3)cc(=O)n2[nH]1,0,-,0,0,25.1µM
COC(=O)C/C=C\[C@@H](C)[C@@H](/C=N\OCC[C@@H]1C=C[C@H](OC(C)=O)[C@H](COC(C)=O)O1)OC,0[11.5 µM],-,0[11.5 µM],-,0[11.4 µM]
O=C(COC(=O)c1c2c(nc3ccccc13)CCCC2)Nc1ccc2c(c1)OCO2,0[0.00368 µM],-,0,15.8µM,0
CCN(CC)CC(=O)c1ccc(-c2ccccc2)cc1,0,0,0,?,0
COc1ccc2c(c1)Cc1sc(NC(=O)c3cccs3)nc1-2,?,-,31.6µM,25.1µM,0
CCOC(=O)C1=C(C)NC2=C(C(=O)CCC2)C1c1cccnc1 (centres undefined),?,0,-,0,0
O=C1OCCC1Sc1nnc(-c2ccc(Br)cc2)o1 (centres undefined),0,-,0,0,15.8µM
COC(=O)c1ccc(NC(=O)Cc2ccccc2)cc1,0,-,0,0,?
CC(=O)c1cccc(NC(=O)Nc2cc3sccc3n2C)c1,0,-,0,3.16µM,0
CC1=CC(=O)C2=C(C)CC[C@@H]3[C@H](OC(=O)[C@H]3C)[C@H]12,-,-,-,?,0[11.4 µM]
CCN(CC(=O)O)C(=O)c1cccnc1,0[11.5 µM],-,0[11.5 µM],0[11.4 µM],0[11.4 µM]
CCCCCCCCCCCCCCCC(=O)NC[C@@H](COP(=O)([O-])OCC[N+](C)(C)C)OCC,0,-,0,0,0
O=C1C=C(O)c2ccccc2C1=O,0,-,0,-,-
COc1ccc(C)cc1NC(=O)CN(Cc1nnc(-c2ccc(Cl)cc2)o1)C1CCCC1,0,4.71,0,0,0
CCCOC(=O)c1ccc(Oc2cn[nH]c2-c2ccc(OC)cc2O)cc1,0,0,0,12.6µM,0
COc1ccc(NCc2nnc(SCC(=O)Nc3cc(C(F)(F)F)ccc3Cl)o2)cc1,0,0,0,20µM,0
SMILES,Casp7 inh,PK Bst,Caspase-1 inhib,Tau fil binding,Luciferase inh
Cc1cc(=O)cc(C)n1-c1ccccc1N1CCOCC1,0,0,0,7.94µM,0
NC(=O)c1cc(-c2ccccc2)sc1NC(=O)Cc1ccc(S(=O)(=O)N2CCOCC2)s1,0,0,0,7.94µM,0
O=C(Cc1cc(=O)[nH]c(=O)[nH]1)N1CCC(Cc2ccccc2)CC1,0,-,0,25.1µM,10µM
COCCn1c(C)cc(C(=O)CSc2n[nH]c(N)n2)c1C,0,0,0,0,0
N=C1[C@@H](O)[C@]2(I)c3ccccc3N3C(=N)[C@H](O)[C@@H]4c5ccccc5N1[C@@H]4[C@@H]32,0[11.5 µM],-,0[11.5 µM],1µM,0[11.4 µM]
Nc1nncn1C(=O)c1cccs1,0,2.47,0,0,0
N#Cc1c(NC(=O)c2ccncc2)sc2c1CCC2,0,-,0,15.8µM,20µM
CCOC(=O)CS(=O)(=O)c1nc(-c2ccccc2)cc(C(F)(F)F)n1,0,-,0,20µM,0
CN(C)Cc1ccc(C(C)(C)C)cc1-c1cc(C(C)(C)C)ccc1CN(C)C,0[11.5 µM],-,0[11.5 µM],0[11.4 µM],0[11.4 µM]
C=CC(C1=CC(=O)C(OC)=C(OC)C1=O)c1ccccc1 (centres undefined),0,-,0,-,-
Nc1ncnc2c1ncn2[C@@H]1O[C@H](COP(=O)(O)O)[C@@H](O)[C@@H]1O,0,-,0,0,0
c1cncc(-c2nnc3sc(-c4ccco4)nn23)c1,-,0,-,-,0
COc1ccc(-c2nnn(CC(=O)c3c[nH]c4ccccc34)n2)cc1OC,0,0,0,0,0
O=c1c(CCc2ccccc2)nc2cnc(N3CCNCC3)nc2n1CCc1ccccc1,0,-,?,0,0[11.4 µM]
